# In the library only some 11% were active in any assay of this set; here they are far more common.
# ALDH1A1 block: inhibitors of human aldehyde dehydrogenase 1A1; Purified ALDH1A1, NADH fluorescence, propionaldehyde substrate; Potency, µM (highest dose often 75.3 µM), for the others: at the top dose activity, negative = inhibition, most hits filed as inhibitors; 220,000 compounds, 7.3% hits;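 further: potency means the concentration at half of the fitted maximal effect; plate controls were no enzyme wells and a reference inhibitor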
# PNC inhibitor: perinucleolar compartment assembly inhibition. PC3M PTB-GFP, PNC prevalence imaging, 16 h; hits give low values. activity change (PNC), negative = inhibition, % at 10 µM. 140,000 compounds, 3.1% hits. AID 2417;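 active means readout at or below -70, meaning at least 70% loss of cells showing the perinucleolar compartment, a nuclear body marking cancer cells; inconclusive means readout between -30 and a set limit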;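 further: plate controls were DMSO wells for no effect and camptothecin positive control wells for full effect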
#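 PC3M cells stably expressing PTB-GFP, 750–1000 cells/well, treated 16 h at 37 °C with compound (23 nl of library stock), in duplicate. After paraformaldehyde fixation and Hoechst stain, imaged at 20x; PNC prevalence scored by image analysis.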
# HttQ103 aggreg: reduces HttQ103-GFP aggregates in PC12 cells; 220,000 compounds, 1.1% hits; PC12 HttQ103-GFP aggregates, Acumen cytometry, 40 h; Potency, µM (doses to about 46.1 µM), inactives show at the highest dose activity change, negative = inhibition, usual class: inhibitors; active means well fitted curve in the direction sought with a large enough effect; inconclusive means small, poorly fitted or top-dose-only effect, or another doubt; inactive means no such curve, though single readings can be large; an effect the other way counts as inactive or inconclusive; further: potency means the concentration at half of the fitted maximal effect; on the % scale 0 is the no-effect control and ±100 the full control effect; nearly all actives have a fitted effect of over 60% in size
#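 PC12/HTTQ103-GFP, ecdysone-inducible; teb 100 nM; cpd qHTS titration; GFP aggregates read on laser cytometer, Ex 488/Em 500-530 nm.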
# GoLoco inh red: inhibitors of human Gai1-RGS12 GoLoco interaction (red fluorophore) | 230,000 compounds, 0.44% hits | Potency, µM (series often up to 61.6 µM), for inactives: top-dose activity, negative = inhibition, most hits filed as inhibitors | Gai1:RGS12 GoLoco peptide FP, rhodamine, 10 min | P63096 | AID 880; active means well fitted inhibition curve with a large enough effect, not every such curve was filed as active; inactive means no such curve, though single readings can be large or run the other way; further: potency means the concentration at half of the fitted maximal effect; on the % scale 0 is the no-effect control and ±100 the full control effect; nearly all actives have a fitted effect of over 30% in size
# Target sequence (P63096 whole entry, looked up): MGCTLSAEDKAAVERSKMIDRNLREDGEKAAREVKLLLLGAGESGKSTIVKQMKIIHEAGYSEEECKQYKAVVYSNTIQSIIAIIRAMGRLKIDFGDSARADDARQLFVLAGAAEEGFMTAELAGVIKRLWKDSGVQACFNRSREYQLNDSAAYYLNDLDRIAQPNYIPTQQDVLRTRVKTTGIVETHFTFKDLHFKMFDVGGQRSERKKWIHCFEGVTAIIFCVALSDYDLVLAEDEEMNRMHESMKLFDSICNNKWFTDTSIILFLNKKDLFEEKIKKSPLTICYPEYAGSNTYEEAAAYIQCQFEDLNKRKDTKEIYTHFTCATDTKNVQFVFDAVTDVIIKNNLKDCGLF
# HPGD block: inhibitors of human 15-hydroxyprostaglandin dehydrogenase (HPGD); P15428; purified HPGD, NADH fluorescence kinetic, PGE2 substrate; Potency, µM, for the others: at the highest dose activity change, negative = inhibition, usual class: inhibitors; 150,000 compounds, 4.3% hits; AID 894; further: potency means the concentration at half of the fitted maximal effect; on the % scale 0 is the no-effect control and ±100 the full control effect
# Target sequence (P15428 whole entry, looked up): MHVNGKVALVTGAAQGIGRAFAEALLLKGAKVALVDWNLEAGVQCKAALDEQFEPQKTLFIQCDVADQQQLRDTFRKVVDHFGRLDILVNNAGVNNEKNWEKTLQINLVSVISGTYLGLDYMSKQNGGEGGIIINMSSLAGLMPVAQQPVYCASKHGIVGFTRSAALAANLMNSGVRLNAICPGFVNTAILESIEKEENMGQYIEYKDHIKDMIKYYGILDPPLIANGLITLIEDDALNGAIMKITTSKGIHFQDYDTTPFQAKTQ
#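 NADH formation kinetics: reaction with 30 uM PGE2 and 1 mM NAD+ (final), 20 nM enzyme, Tris-HCl pH 8 with Tween 20, after 15 min compound preincubation at room temperature. Fluorescence change, last versus first of five reads.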
# HTT cytoprotect: Huntington cell model cytoprotection by ATP luminescence | 230,000 compounds, 0.14% hits | PC12 HTT-Q103 induced, cytoprotection, ATP luminescence, 40 h | Potency, µM (highest dose often 56.4 µM), for the others: cytoprotection (ATP increase), actives largely listed as activators; active means well fitted curve in the direction sought with a large enough effect; inconclusive means small, poorly fitted or top-dose-only effect, or another doubt; inactive means no such curve, though single readings can be large; an effect the other way counts as inactive or inconclusive; further: potency means the concentration at half of the fitted maximal effect; % of control where 0% means no effect; nearly all actives have a fitted effect of over 45% in size
#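 PC12 cells stably carrying ecdysone-inducible Htt exon 1 (Q103)–GFP were induced with 100 nM tebufenozide (final) alongside library compounds in a dose series. Cytoprotection was scored as retained ATP by ATPlite luminescence.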
# * marks the source's active call; other numbers are inactive results; ? = inconclusive; / = no result shown; ! = not confirmed by another sample; [ ] = another dose, or the depositor's remark. Unless noted, the call rests on the fitted dose curve; in most records, active means well fitted inhibition curve with a large enough effect (not every such curve was filed as active); inconclusive means small, poorly fitted or top-dose-only effect, or another doubt; inactive means no such curve, though single readings can be large or run the other way.
SMILES,ALDH1A1 block,PNC inhibitor,HttQ103 aggreg,GoLoco inh red,HPGD block,HTT cytoprotect
O=C(O)c1ccc(NC(=S)NC2CCCCC2)cc1,-8%,15,7%,4%,-12%,23%[10 µM]
COc1ccc(-c2nc(C(N)=O)c3[nH]c(=O)n(-c4cccc(Cl)c4)c3n2)cc1OC,13%,-15,?,-1%,-16%,9%[10 µM]
Cc1ccc(S(=O)(=O)N2CCN(c3ccc([N+](=O)[O-])c(NCCN4CCOCC4)c3)CC2)cc1,6%,-83*,-1%,11%,-12%,5%[10 µM]
COc1cccc(NC(=O)N2CCN(c3nnnn3-c3ccccc3)CC2)c1,6.3µM*,/,-12%,-3%,/,-21%
COc1cc2c(cc1OC)C(C(=O)NCCN(C)C)C(c1cccs1)N(C)C2=O (stereo not given),11%,/,3%,-5%,/,-19%
O=C(COC(=O)c1ccco1)NCc1ccc2c(c1)OCO2,/,/,6%[9.22 µM],8%,/,26%[10 µM]
COC(=O)c1ccc(NC(=S)N2CCN(Cc3ccc(Cl)cc3)CC2)cc1,2%,7,0%,13%,40µM*,0%
CCOC(=O)c1ccc(NC2=CC(=O)C(=O)c3ccccc32)cc1,6%,18,?,2%,4.5µM*,-82%
C=CCN(c1ccc(C(=O)NC(C)C)cc1)S(C)(=O)=O,2%,?,4%,1%,-15%,-37%
N#Cc1c(-c2ccccc2)nc(-c2ccccc2)[nH]c1=O,?,?,11%,0%,2µM*,-15%
O=C(Nc1ccc(Cl)cc1)OCCN1CCN(Cc2ccccc2)CCC1=O,5%,/,/,-10%,-6%,-42%
O=C(c1ccc(-n2cccc2)cc1)N1CCCCC1,32µM*,/,0%,9%,/,-30%[10 µM]
O=C(Nc1ccc(C(F)(F)F)cc1)c1cnc(N2CCN(c3ccccn3)CC2)c2ccccc12,-4%,/,-9%,10%,/,-12%
COC(=O)c1ccc(-n2nnnc2SCC(=O)Nc2ccccc2C(=O)OC)cc1,-1%,7,-6%,1%,-22%,5%[10 µM]
COc1ccc2nc(SCC(N)=O)[nH]c2c1,1%,-19,-2%,11%,-9%,-9%
Cc1cc(=O)[nH]c(SCc2nc3ccccc3n2Cc2ccccc2)n1,1%,?,22%,10%,28µM*,-15%
CCN(CC)CCC(c1ccc(N(C)C)cc1)c1c(O)cc(OC)cc1OC (stereo not given),/,/,-12%[9.22 µM],-10%,/,16%[10 µM]
O=C(CN1CCCN(S(=O)(=O)c2ccc(Br)s2)CC1)Nc1ccc(Cl)cc1,4.5µM*,23,5%,-12%,-12%,-8%
Cn1cc(-c2nc3cncnc3n(Cc3ccc(F)cc3)c2=O)c2ccccc21,?,/,/,1%,/,17%
C=CCOc1c(Br)cc(/C=N/O)cc1OCC,14%,-109*,-20%,4%,-5%,0%[10 µM]
CSc1sc(C(=O)NCC2CC2)c2c1S(=O)(=O)N(C)c1ccccc1-2,/,/,1%[9.22 µM],5%,/,-5%[10 µM]
COc1cc(/C=C/C(=O)CC(=O)/C=C/c2ccc(O)c(OC)c2)ccc1O,8.9µM*!,-29,?,71%,14µM*!,?
CO[C@H]1C[C@@H]2C[C@H](O)C[C@@H](CC(=O)O[C@@H](/C=C\CC(C)C)C[C@@H]3CC[C@H](C)[C@@H](C1)O3)O2,8%[13.5 µM],/,/,/,/,?
Clc1ccccc1C1=CC(c2ccco2)n2nnnc2N1 (stereo not given),13µM*,/,-2%[9.22 µM],0%,/,22%[10 µM]
CN(CCC(=O)O)S(=O)(=O)c1ccccc1,15%[13.5 µM],/,/,12%[14.2 µM],-15%,-3%[10 µM]
SMILES,ALDH1A1 block,PNC inhibitor,HttQ103 aggreg,GoLoco inh red,HPGD block,HTT cytoprotect
CC1CCCCC1n1c(=S)[nH]c2ccccc2c1=O (stereo not given),4%,?,20µM*,/,/,-2%[0.074 µM]
NC(=O)c1c(NC(=O)c2ccncc2)sc2c1CCCC2,?,/,-19%,15%,/,-44%
CC(C(=O)NC1CCCC1)N(C(=O)c1snc(C(N)=O)c1N)c1ccc2c(c1)OCCO2 (stereo not given),13µM*,31,17%,-3%,-20%,-13%
COC(=O)c1ccc(C(NC(=O)OCc2ccccc2)/C(=C/[C@@H](C)C(=O)N(C)Cc2cccnc2)c2cccnc2)cc1 (stereo not given in full),0%,/,/,5%,-3%,-1%
[O-]/C(=C(\C(=S)Nc1cccc2ccccc12)[n+]1cccc(CO)c1)c1ccc(Cl)s1,13µM*,/,?,15%,/,-58%
O=[N+]([O-])c1ccccc1S(=O)(=O)NCC1CCC(CNCC2CCc3ccccc3C2)CC1 (stereo not given),-7%,/,/,-8%,-12%,-55%
CC1CCCCC1NC(=O)CCCn1c(=S)[nH]c2ccccc2c1=O (stereo not given),2%,/,-3%,2%,/,-21%
Cc1ccccc1C(=O)c1cccn1CC(=O)N1CCCCCC1,4µM*,17,-22%,/,/,-29%
Cc1nc(SCC(=O)NCc2ccco2)nc(C)c1C,25µM*,?,-1%,-10%,7.9µM*,-16%
OCCNc1nc(Nc2ccccc2)nc2ccccc12,3%,-119*,?,5%,-11%,-4%[10 µM]
CN(CCNC(=O)c1cn(C)c2ccc(S(=O)(=O)N3CCCC3)cc2c1=O)CCc1ccccc1,32µM*,?,14%,2%,-7%,-21%
CCCC[C@@H]1C[C@H]1C(NC(=O)c1cccnc1)c1ccc(Cl)cc1 (stereo not given in full),-46%,/,/,9%,-27%,-107%
CN(C)C(=S)c1ccccc1,7.1µM*,/,-1%[9.22 µM],-2%,/,12%[10 µM]
O=C(/C(=C/c1ccc(Cl)cc1)c1nc2ccccc2[nH]1)c1cccs1,?,27,5µM*,28%,?,-110%
O=C(Nc1ccc(Cl)cc1)c1cccc(N2C(=O)C3C4CCC(C4)C3C2=O)c1 (stereo not given),9%,13,2%,-18%,32µM*,5%[10 µM]
CN1CCc2cccc3c2C1Cc1ccc(O)c(O)c1-3 (stereo not given),?,/,/,19%,5µM*,/
CCC(=O)Nc1cccc(NC(=S)NC(=O)c2ccccc2)c1,?,48,-5%,-1%,-7%,14%[10 µM]
CCc1nnc(NS(=O)(=O)c2ccc(N/C=C\C(=O)c3ccc(C)cc3)cc2)s1,?,-7,1%,-3%,25µM*,-34%
COc1ccccc1Nc1nc2c(s1)CCC2,18µM*,78,?,5%,?,9%[10 µM]
